This is an account of results in publication PMC9911399, “Two distinct binding modes provide the RNA-binding protein RbFox with extraordinary sequence specificity”.

Changes are numbered by the printed parent chain; changes in the protein carry UniProt numbers. Whole data set: some 16,000 sequences, median “ka relative to ugcaugu” near 0.096, cut for the highest 2% near 0.35. Only a selection was taken, and the highest values are over-represented in it overall.

T1: RBFOX1 RRM RbFoxmut (Fox-RRM*) (Homo sapiens, UniProt Q9NWB1 109-208, R118D;E147R;N151S;E152T)
T1 sequence: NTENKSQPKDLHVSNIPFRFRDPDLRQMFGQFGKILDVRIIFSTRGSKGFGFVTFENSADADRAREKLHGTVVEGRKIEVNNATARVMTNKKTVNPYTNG

B1: AACUUAC (DNA:RNA)
RNA: GGGAGACCGGAAUUCAGAUUGUCCAACUUACUUAAAUCCCGUCGUAGCCACCA
DNA 1: CAATCTGAATTCCGGTCTCCC
DNA 2: TGGTGGCTACGACGGGATT
B2: GCCAUGA (DNA:RNA)
RNA: B1 RNA with A25G, A26C, U28A, A30G, C31A
DNA 1: CAATCTGAATTCCGGTCTCCC
DNA 2: TGGTGGCTACGACGGGATT
B3: AUGAGAG (DNA:RNA)
RNA: B1 RNA with A26U, C27G, U28A, U29G, C31G
DNA 1: CAATCTGAATTCCGGTCTCCC
DNA 2: TGGTGGCTACGACGGGATT
B4: GUCAUGA (DNA:RNA)
RNA: B1 RNA with A25G, A26U, U28A, A30G, C31A
DNA 1: CAATCTGAATTCCGGTCTCCC
DNA 2: TGGTGGCTACGACGGGATT
B5: GCAUGAC (DNA:RNA)
RNA: B1 RNA with A25G, A26C, C27A, U29G
DNA 1: CAATCTGAATTCCGGTCTCCC
DNA 2: TGGTGGCTACGACGGGATT
B6: GCAUUGA (DNA:RNA)
RNA: B1 RNA with A25G, A26C, C27A, A30G, C31A
DNA 1: CAATCTGAATTCCGGTCTCCC
DNA 2: TGGTGGCTACGACGGGATT
B7: GCAUGAG (DNA:RNA)
RNA: B1 RNA with A25G, A26C, C27A, U29G, C31G
DNA 1: CAATCTGAATTCCGGTCTCCC
DNA 2: TGGTGGCTACGACGGGATT
B8: GGAUGAC (DNA:RNA)
RNA: B1 RNA with A25G, A26G, C27A, U29G
DNA 1: CAATCTGAATTCCGGTCTCCC
DNA 2: TGGTGGCTACGACGGGATT
B9: GCAGGAG (DNA:RNA)
RNA: B1 RNA with A25G, A26C, C27A, U28G, U29G, C31G
DNA 1: CAATCTGAATTCCGGTCTCCC
DNA 2: TGGTGGCTACGACGGGATT
B10: GUAUGAC (DNA:RNA)
RNA: B1 RNA with A25G, A26U, C27A, U29G
DNA 1: CAATCTGAATTCCGGTCTCCC
DNA 2: TGGTGGCTACGACGGGATT
B11: GGCAUAA (DNA:RNA)
RNA: B1 RNA with A25G, A26G, U28A, C31A
DNA 1: CAATCTGAATTCCGGTCTCCC
DNA 2: TGGTGGCTACGACGGGATT
B12: GGCAUGA (DNA:RNA)
RNA: B1 RNA with A25G, A26G, U28A, A30G, C31A
DNA 1: CAATCTGAATTCCGGTCTCCC
DNA 2: TGGTGGCTACGACGGGATT
B13: CGCAUGA (DNA:RNA)
RNA: B1 RNA with A25C, A26G, U28A, A30G, C31A
DNA 1: CAATCTGAATTCCGGTCTCCC
DNA 2: TGGTGGCTACGACGGGATT

This assay addresses T1, RBFOX1 RRM RbFoxmut (Fox-RRM*). Description: EMSA; HiTS-Eq, 1 nM pool, 10 min; buffer printed only for the single-RNA assays: 10 mM Tris pH 7.5, 150 mM NaCl, 3.4 mM EDTA, 0.001% NP-40, 30 C. Particulars: tags: His6 N-terminal (pET28a); label: 5' 32P. The essentials: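 A pool of RNA with 7 randomized nucleotides, 5′-radiolabelled and with DNA-annealed flanks, was equilibrated at 1 nM for 10 min in 50 µL with purified RbFox RRM, wild type or mutant, across increasing protein concentrations. Free RNA was separated by 8% native PAGE, excised, reverse-transcribed, barcoded by PCR and sequenced. Relative association constants were obtained from read-count changes of each RNA species versus the control reaction and normalised to the cognate motif.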
As for B1, the binding signal is 0.0902 KA relative to UGCAUGU. Consider B2, for which the binding signal was 0.134 KA relative to UGCAUGU.

On to B3, for which the binding signal was 0.16 KA relative to UGCAUGU. For B4, the binding signal is 0.2 KA relative to UGCAUGU.

B5: the binding signal is 0.603 KA relative to UGCAUGU.

As to B6, the binding signal is 0.178 KA relative to UGCAUGU. On to B7, for which the binding signal was 0.771 KA relative to UGCAUGU. Turning to B8, the binding signal was 0.124 KA relative to UGCAUGU. For B9 the value was 0.0994 KA relative to UGCAUGU; for B10, 0.219 KA relative to UGCAUGU; for B11, 0.117 KA relative to UGCAUGU. B12: the binding signal is 0.624 KA relative to UGCAUGU.

On to B13, for which the binding signal is 0.871 KA relative to UGCAUGU.
